Only some compounds are listed: those with a hit (about 3.3% of all), similar ones and a draw of the others.
MazF activator – MazEF (E. coli) toxin RNase activation. P0AE70. FAM/BHQ RNA-DNA oligo cleavage fluorescence, 5 h. activation, % at 20 µM. 350,000 tested, 0.32% active. AID 504720; in the data active = activation above about 50%
Target sequence (P0AE70 whole entry, looked up): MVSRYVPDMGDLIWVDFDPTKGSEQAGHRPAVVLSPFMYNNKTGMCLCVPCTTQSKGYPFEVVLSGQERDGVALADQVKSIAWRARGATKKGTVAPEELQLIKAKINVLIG
BoNT F protease – blocks Botulinum neurotoxin F light chain protease; Multiplex microsphere protease cleavage assay, flow cytometry; inhibition, % at 10 µM; 360,000 tested, 0.22% active; AID 588497; in the data active = inhibition above about 35%, passing the limit was not always enough; inconclusive = no clear call, values can overlap the other calls
SSB-PriA inh – blocks PriA binding to SSB C-terminal tail | inhibition, % at 33 µM | 430,000 tested, 0.6% active | AlphaScreen SSBct-PriA binding, biotinylated peptide; in the data active = inhibition mostly above about 37%, no sharp cut-off; inactive = mostly below about 20%
Anthrax LF prot – blocks Bacillus anthracis lethal factor protease. 360,000 tested, 0.12% active. inhibition, % at 10 µM. P15917. AID 588501. multiplex microsphere protease cleavage assay, LF
Bead autofluor – compound fluorescence in toxin protease inhibitor counterscreen. compound autofluorescence counterscreen, microsphere flow cytometry; hits give high values. fluorescence intensity (no concentration beside the values). 360,000 tested, 3.1% active. AID 624483; in the data active = fluorescence intensity above about 16000; inconclusive = no clear call, values can overlap the other calls
BoNT A protease – BoNT A light chain protease inhibition; 360,000 tested, 0.17% active; inhibition, % at 10 µM; multiplex microsphere protease substrate cleavage, flow cytometry; AID 588499
Each line names hits and unclear results; the compound was inactive in the other large screens. Cut-off read from the data, not from the text of the source, unless noted: active = inhibition above about 30%; inconclusive = no clear call, values can overlap the other calls; inactive = below that.

O=C1CNC(=O)N1CC(=O)N1CCCc2ccccc21	Bead autofluor 20063, BoNT A protease inconclusive
Cn1c(SCc2ccc([N+](=O)[O-])cc2)nnc1-c1cccnc1	none
CCC(=O)N1CCN(c2ccc(Cl)cc2NC(=O)c2ccc(Br)o2)CC1	Bead autofluor 22198
CC(C)CCN1C(=O)C(C)(C)COc2ccc(NC(=O)c3ccco3)cc21	none (no result: MazF activator, BoNT F protease, Anthrax LF prot, Bead autofluor, BoNT A protease)
Cc1ccc(-n2c(C)cc(C=NNC(=O)c3ccncc3)c2C)cc1	none (no result: MazF activator, BoNT F protease, Anthrax LF prot, Bead autofluor, BoNT A protease)
N=c1n(CC(=O)c2ccc([N+](=O)[O-])cc2)c2ccccc2n1Cc1ccccc1	MazF activator 329
Cc1ccc(C)c2c1sc(=NC(=O)C(C)C)n2C	none (no result: MazF activator, BoNT F protease, Anthrax LF prot, Bead autofluor, BoNT A protease)
Cc1ccc(CNC(=O)CSc2nc3ccsc3c(=O)n2NC(=O)c2ccccc2)cc1	Bead autofluor 23505
COC(=O)C1=C(C)Nc2nnnn2C1c1ccccc1Cl (centres undefined)	BoNT F protease inconclusive
COc1cccc(=O)c2c(C)n(-c3cc(C)cc(C)c3)c(C)c12	Bead autofluor 20048
CC1C/C(=C/c2cccn2C)C(=O)/C(=C/c2cccn2C)C1 (centres undefined)	MazF activator active
N#Cc1cccc(NC(=O)COc2ccc(-n3ccnc3)cc2)c1	Bead autofluor 23571
Cc1ccccc1NC(=O)c1ccc(S(=O)(=O)Nc2ccc(OC(F)(F)F)cc2)o1	none (no result: MazF activator, BoNT F protease, Anthrax LF prot, Bead autofluor, BoNT A protease)
O=C(Oc1c(Cl)cc(Cl)c2ccccc12)N1CCCC1	Bead autofluor 22642
CN(C)c1ccc(C=NNC(=O)C2CC2c2ccccc2)cc1 (centres undefined)	SSB-PriA inh 44.1 (no result: MazF activator, BoNT F protease, Anthrax LF prot, Bead autofluor, BoNT A protease)
CC(C)C(=O)c1cn(CC(=O)N2CCCc3ccccc32)c2ccccc12	Bead autofluor 23272, BoNT A protease inconclusive
CS(=O)(=O)N1CCC(C(=O)Nc2nc(-c3ccc(Cl)c(Cl)c3)cs2)CC1	none (no result: MazF activator, BoNT F protease, Anthrax LF prot, Bead autofluor, BoNT A protease)
COc1ccc(CCNC(=O)CN2C(=O)c3cccc4cccc(c34)C2=O)cc1OC	none
COC(=O)CSc1nc2cc3c(cc2cc1C)OCCO3	none
CCCC(O)=C1C(=O)CC(C)(C)CC1=Nc1ccccc1OC	none (no result: MazF activator, BoNT F protease, Anthrax LF prot, Bead autofluor, BoNT A protease)
Nc1cccc(NS(=O)(=O)C2CC2)c1	none (no result: MazF activator, BoNT F protease, Anthrax LF prot, Bead autofluor, BoNT A protease)
O=C(NCCn1cncn1)c1ccc(N2CCCC2)nn1	none (no result: MazF activator, BoNT F protease, Anthrax LF prot, Bead autofluor, BoNT A protease)
O=C(CSc1nc2scc(-c3ccco3)c2c(=O)n1-c1ccccc1)N1CCOCC1	Bead autofluor 21589
CCC(=O)NC1(C(F)(F)F)C(=O)Nc2c1c(=O)n(C)c(=O)n2C (centres undefined)	Bead autofluor 23514
COc1ccc(NC(=O)Nc2c(C)n(-c3ccccc3)c(=O)n2C)cc1OC	none
CCC(=O)NCCC(c1ccco1)c1ccccc1OC (centres undefined)	none
Cc1ccc2cc(C(c3nnnn3Cc3ccccc3)N3CCc4ccccc43)c(=O)[nH]c2c1C (centres undefined)	Bead autofluor 20150
O=C(Nc1cccc(C(F)(F)F)c1)c1n[nH]c(Cn2cncn2)n1	Anthrax LF prot inconclusive, Bead autofluor inconclusive, BoNT A protease inconclusive
N#CCc1c(C#N)c(N)nc(N2CCN(c3ccc(F)cc3)CC2)c1C#N	none
CCC(NC(=O)c1cccc(Cn2nc(C)c([N+](=O)[O-])c2C)c1)c1ccc(C(C)C)cc1 (centres undefined)	Bead autofluor 22838
O=C(NCC1CCCO1)C(c1ccc(F)cc1)N(C(=O)Cn1nnc(-c2ccc(F)cc2)n1)c1cccc(O)c1 (centres undefined)	none
CCN(CC)S(=O)(=O)c1ccc(C(=O)NCc2nnc(SCC(=O)OC)n2C)cc1	Bead autofluor 18096
COc1ccccc1N(CC(=O)Nc1ccccc1C)S(C)(=O)=O	none
N#C/C(=C\c1ccc(N2CCOCC2)o1)c1nc2ccccc2[nH]1	BoNT F protease 102.0
COc1ccc(-c2ccnc3nc(N4CCN(c5ccccc5)CC4)nn23)cc1	Bead autofluor 22429, BoNT A protease inconclusive
N#Cc1ccc(-c2ccc(F)cc2)nc1Oc1ccc(F)cc1	Bead autofluor 21827
O=S1(=O)CC2(N3CCOCC3)CCCCCCC21 (centres undefined)	Bead autofluor 23822
Cc1ccc(-c2nnn(CC(=O)N(Cc3cccs3)C(C(=O)NC3CCCC3)c3ccco3)n2)o1 (centres undefined)	Bead autofluor 16932
C=CCn1c(SCC(=O)NCC2CCCO2)nc2scc(-c3ccc(OC)cc3)c2c1=O (centres undefined)	none
Cc1ccccc1OCC(=O)NCCCS(=O)(=O)N1CCN(c2ccc(F)cc2)CC1	none (no result: MazF activator, BoNT F protease, Anthrax LF prot, Bead autofluor, BoNT A protease)
COc1ccc2nc(N(CCN3CCOCC3)C(=O)c3ccc(Br)s3)sc2c1	none (no result: MazF activator, BoNT F protease, Anthrax LF prot, Bead autofluor, BoNT A protease)
C=CCn1nc(-c2ccc3c(c2)OCO3)ccc1=O	none (no result: MazF activator, BoNT F protease, Anthrax LF prot, Bead autofluor, BoNT A protease)
NC(=NOS(=O)(=O)c1ccccc1)c1cccnc1	none (no result: MazF activator, BoNT F protease, Anthrax LF prot, Bead autofluor, BoNT A protease)
CC1(C)CC(NC(=O)C23CCC(C)(/C(=N/O)C2)C3(C)C)CC(C)(C)N1 (centres undefined)	Bead autofluor 22387, BoNT A protease inconclusive (no result: SSB-PriA inh)
CC1=C(C(=O)Nc2cccc(C)c2C)C(c2cccc(Br)c2)NC(=O)N1 (centres undefined)	none (no result: MazF activator, BoNT F protease, Anthrax LF prot, Bead autofluor, BoNT A protease)
CCn1c(SCC(=O)N2c3ccccc3CCc3ccccc32)nc2c1c(=O)n(C)c(=O)n2C	none
O=C(Cn1cccn1)NCc1ccncc1	none (no result: MazF activator, BoNT F protease, Anthrax LF prot, Bead autofluor, BoNT A protease)
CCn1c2ccccc2c2cc(NC(=O)CSc3nnc(-c4ccc(OC)c(OC)c4)n3N)ccc21	Bead autofluor inconclusive
CCn1c(SCc2nc3ccccc3[nH]2)nnc1-c1cccs1	Bead autofluor 21099, BoNT A protease inconclusive
CN(CCO)C[C@H]1COCCN1C(=O)c1cccc(F)c1	none (no result: MazF activator, BoNT F protease, Anthrax LF prot, Bead autofluor, BoNT A protease)
Cc1ccc(S(=O)(=O)c2nc(S(=O)(=O)c3ccc(Cl)cc3)sc2N(C)C)cc1	none (no result: MazF activator, BoNT F protease, Anthrax LF prot, Bead autofluor, BoNT A protease)
CN(C(=O)c1ccc2c(c1)OCO2)C1(C(=O)NC2CCCCC2)CCCCC1	none
CS(=O)(=O)N1CCC(C(=O)Nc2nc3c(F)cccc3s2)CC1	none (no result: MazF activator, BoNT F protease, Anthrax LF prot, Bead autofluor, BoNT A protease)
O=C(O)c1ccc(NC(=S)NC(NC(=O)c2ccco2)C(Cl)(Cl)Cl)cc1 (centres undefined)	Bead autofluor 25206
Cc1cc(=O)[nH]c(-n2ncc(C(=O)Nc3ccc(F)cc3F)c2C)n1	none (no result: MazF activator, BoNT F protease, Anthrax LF prot, Bead autofluor, BoNT A protease)
COc1ccccc1-c1cc(C(=O)Nc2c(C)n(C)n(-c3ccccc3)c2=O)no1	Bead autofluor 16484, BoNT A protease inconclusive
COc1ccc(N(CC(=O)Nc2cc(Cl)ccc2OC)S(=O)(=O)c2c(C)noc2C)cc1	Bead autofluor 20289, BoNT A protease inconclusive
CN(C)c1ccc(C(=O)Nc2cc(C(F)(F)F)ccc2-n2cncn2)cc1	BoNT F protease inconclusive
Cc1ccc(C)c(S(=O)(=O)N2CCN(CC(=O)Nc3ccc4c(c3)OCCO4)CC2)c1	Bead autofluor 24103
COc1ccccc1NCC(=O)N/N=C/c1cccnc1	Bead autofluor 23032 (no result: SSB-PriA inh)
c1ccc(CNc2ccc(CNc3ncn[nH]3)cc2)cc1	Bead autofluor 22732, BoNT A protease inconclusive
COc1ccc(C)cc1NC(=O)Cn1nc2ccc(SCc3ccc(Cl)cc3)nn2c1=O	none (no result: MazF activator, BoNT F protease, Anthrax LF prot, Bead autofluor, BoNT A protease)
Cc1oc(=O)c(NC(=O)c2cccc(Cl)c2)cc1C(=O)c1ccccc1	Bead autofluor 21979, BoNT A protease inconclusive
Nc1nc(C2C(=O)CCCC2=O)cs1	SSB-PriA inh 58, Bead autofluor 24150
CC(C)(O)P(C)(=O)c1ccccc1 (centres undefined)	none
COc1ccc(CCN2CC(C(=O)NCc3ccco3)CC2=O)cc1OC (centres undefined)	Bead autofluor 16739
FC(F)(F)c1cc(C(F)(F)F)n2nc(-c3sccc3-n3cccc3)cc2n1	Bead autofluor 22337
CCOC(=O)c1ccc(Nc2nc(C(=O)OCC)nc3ccccc23)cc1	none
